Assay results reported in PubChem BioAssay (NCATS).
Results filed as inconclusive are left out. The source made the active and inactive calls. Unless noted, calls come from the whole dose curve; as a rule, active = well fitted curve in the direction sought with a large enough effect; inconclusive = small, poorly fitted or top-dose-only effect, or another doubt; inactive = no such curve, though single readings can be large; an effect the other way counts as inactive or inconclusive.

Legend:
[1] = target: Aldehyde dehydrogenase, mitochondrial (Homo sapiens) (UniProt P05091); test: qHTS for Inhibitors of the Aldehyde Dehydrogenase Family (ALDH2) Confirmatory screens (AID 2061303; active = well fitted inhibition curve with a large enough effect; title and protocol of this record describe different tests; note: nearly all actives have a fitted effect of over 45% in size; note: potency is the fitted concentration of half-maximal effect)
[2] = qHTS for Inhibitors of the Aldehyde Dehydrogenase Family (ALDH1A2, ALDH1A3, ALDH2, ALDH3A1) (AID 2061307); note: nearly all actives have a fitted effect of over 50% in size; for Potency: test system not described further here; potency is the fitted concentration of half-maximal effect
[3] = target: Aldehyde dehydrogenase, mitochondrial (Homo sapiens) (UniProt P05091); test: qHTS for Inhibitors of the Aldehyde Dehydrogenase Family (ALDH2) Primary screen (AID 2061308); note: nearly all actives have a fitted effect of over 55% in size; note: potency is the fitted concentration of half-maximal effect
[4] = target: Retinaldehyde dehydrogenase 3 (Homo sapiens) (UniProt P47895); test: qHTS for Inhibitors of the Aldehyde Dehydrogenase Family (ALDH1A3) Primary screen (AID 2061315)
[5] = target: Aldehyde dehydrogenase 1A1 (Homo sapiens) (UniProt P00352); test: qHTS for Inhibitors of the Aldehyde Dehydrogenase Family (ALDH1A1) Confirmatory screens (AID 2061316); note: nearly all actives have a fitted effect of over 65% in size; note: potency is the fitted concentration of half-maximal effect
[6] = target: Retinaldehyde dehydrogenase 3 (Homo sapiens) (UniProt P47895); test: qHTS for Inhibitors of the Aldehyde Dehydrogenase Family (ALDH1A3) Confirmatory screens (AID 2061311); note: nearly all actives have a fitted effect of over 60% in size; note: potency is the fitted concentration of half-maximal effect
[7] = target: Retinal dehydrogenase 2 (Homo sapiens) (UniProt O94788); test: qHTS for Inhibitors of the Aldehyde Dehydrogenase Family (ALDH1A2) Confirmation screens (AID 2061314); note: potency is the fitted concentration of half-maximal effect; nearly all actives have a fitted effect of over 65% in size
[8] = BET inhibitor-based combinations targeting novel dependencies in MECOM-rearranged (r) AML: OCI-AML3 cell line (AID 2202232); settings: Potency: OCI-AML3 viability; note: potency is the fitted concentration of half-maximal effect; nearly all actives have a fitted effect of over 35% in size
Procedure, shortened: (§1)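 Each compound was tested at eleven concentrations on cells seeded at 500/well. After two days' incubation, ATP-based luminescence reported viability; responses relative to DMSO and blank wells yielded AUC and cell-line-centred Z-AUC.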

[9] = BET inhibitor-based combinations targeting novel dependencies in MECOM-rearranged (r) AML: MV-4-11 cell line (AID 2202233); note: potency is the fitted concentration of half-maximal effect; nearly all actives have a fitted effect of over 45% in size
Procedure, shortened: (§2)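 First, 500 cells per well were seeded; next, drugs were pinned as 11-point doses; then plates sat 48 hr in the incubator; finally CellTiter-Glo was added and luminescence read, with AUC and Z-AUC computed.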

[10] = BET inhibitor-based combinations targeting novel dependencies in MECOM-rearranged (r) AML: UCSD-AML1 cell line (AID 2202235); note: series mostly up to about 46 µM; nearly all actives have a fitted effect of over 40% in size
Procedure, shortened: as §2

[11] = BET inhibitor-based combinations targeting novel dependencies in MECOM-rearranged (r) AML: AML-194 cell line (AID 2202237; note: nearly all actives have a fitted effect of over 40% in size)
Procedure, shortened: as §1

Measured: Potency

Cc1ccc(-c2c(C(=O)CCl)n(CCCO)c3ncnc(N)c23)cc1
inactive: [1] | [2] | [3] | [4] | [5]

CCn1cc2nc(SCc3cccc(C)c3)n(CCc3ccccc3)c(=O)c2n1
active: [1] 28.2 µM | [2] 3.98 µM | [6] 1.26 µM | [7] 3.24 µM

N#Cc1nc(Nc2ccccc2)nc(NC2CCCC2)n1
active: [1] 1.78 µM | [2] 0.631 µM
inactive: [3] | [4]

COc1cc(/C=C/C(=O)OCC2OC(OC3(CO)OC(CO)C(O)C3O)C(O)C(O)C2O)ccc1O (stereo not drawn)
inactive: [1] | [2] | [3] | [5]

Cc1cc2c(c(=O)[nH]1)OC(C(O)CC(C)C)O2 (stereo not drawn)
inactive: [1] | [2] | [6]

CCn1cc2nc(SCc3ccc(C)cc3)n(CCc3ccccc3)c(=O)c2n1
active: [1] 14.1 µM | [2] 10 µM | [6] 0.447 µM | [7] 7.94 µM

O=S(=O)(NCCCCCCNS(=O)(=O)c1c(F)cccc1F)c1ccc2c(c1)OCCO2
inactive: [1] | [3] | [4]
active: [2] 5.01 µM | [5] 8.96 µM

Cc1nc(C2=NC(c3ccccc3Cl)C3=C(CCCC3=O)N2)cs1 (stereo not drawn)
inactive: [1] | [2] | [3] | [4]

CC(C)(C)OC(=O)N1CCN(c2ccc(NCc3ccc(-c4ccc(C(C)(C)C)cc4)o3)cc2)CC1
inactive: [1] | [2] | [3]
active: [5] 10.1 µM

Cc1ccc(CNc2ccc(N3CCN(C)CC3)cc2)cc1
inactive: [1] | [2] | [3] | [4] | [5]

O=c1cc(-c2ccccn2)oc2c(Nc3ccccc3)nccc12
inactive: [1] | [2]
active: [6] 20 µM

CC(=O)N1CCN(c2ccc(NCc3ccc(-c4cccc(Cl)c4)o3)cc2)CC1
active: [1] 1.13 µM | [2] 1.59 µM | [3] 2.24 µM | [5] 6.34 µM

S=C(Nc1cc(Cl)ccn1)N1CCN(c2ccc(Cl)c(Cl)c2)CC1
inactive: [4]
active: [1] 5.62 µM | [2] 6.31 µM | [3] 3.98 µM | [5] 4 µM

Cn1nnnc1Sc1ncnc2scc(-c3cccc(Br)c3)c12
inactive: [1] | [2] | [3] | [4] | [5]

Cc1c(NC(=O)c2cc3c(s2)CCCC3)cccc1-c1cn(C)c(=O)c(Nc2ccc(C3C(=O)N(C)CCN3C)cc2)n1 (stereo not drawn)
active: [8] 16.6 µM | [9] 16.6 µM
inactive: [10] | [11]
